Data: PubChem BioAssay AID1159580 (chemical genetic matrix, 2015)
The campaign covered roughly 5,500 compounds. About 2,000 (36%) were called active. Another 18% or so got no clear call; they are omitted. Rule as the data show it: active = normalized growth mostly below about 0.91 (no sharp cut-off); inconclusive = no clear call, values can overlap the other calls; inactive = mostly above about 0.92. This is one part of the list.

Test: chemical genetic growth profiling, strain panel (AID 1159580);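 also: tested at 20 µM; growth read once vehicle control cultures reached saturation at 30 °C; 1 = growth at the plate median or of vehicle wells; lower values mean less growth of the strain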
Conditions: S. cerevisiae deletion strains, growth OD

Measured: normalized growth

O=C(Nc1ccccc1C(=O)O)OCC1c2ccccc2-c2ccccc21
inactive: locus YAR019C, strain CDC15, active compounds read low 0.993 | locus YBL105C, strain PKC1, active compounds read low 0.989 | locus YBR135W, strain CKS1, active compounds read low 0.978 | locus YBR136W, strain MEC1, active compounds read low 0.987 | locus YBR160W, strain CDC28, active compounds read low 0.981 | locus YDL017W, strain CDC7, active compounds read low 0.986 | locus YDL028C, strain MPS1, active compounds read low 0.987 | locus YDL101C, strain DUN1, active compounds read low 0.988 | locus YDL108W, strain KIN28, active compounds read low 0.984 | locus YDL132W, strain cdc53, active compounds read low 0.985 | locus YDL214C, strain PRR2, active compounds read low 0.884 | locus YDR052C, strain DBF4, active compounds read low 0.983 | locus YDR054C, strain cdc34, active compounds read low 0.99 | locus YDR226W, strain ADK1, active compounds read low 0.982 | locus YDR477W, strain SNF1, active compounds read low 0.859 | locus YER123W, strain YCK3, active compounds read low 0.839 | locus YER133W, strain GLC7, active compounds read low 0.901 | locus YFL009W, strain cdc4, active compounds read low 0.986 | locus YFL029C, strain CAK1, active compounds read low 0.992 | locus YFR003C, strain YPI1, active compounds read low 0.985 | locus YFR019W, strain FAB1, active compounds read low 0.803 | locus YFR028C, strain CDC14, active compounds read low 0.979 | locus YGR040W, strain KSS1, active compounds read low 0.857 | locus YGR052W, strain FMP48, active compounds read low 0.701 | locus YGR092W, strain DBF2, active compounds read low 0.683 | locus YHR079C, strain IRE1, active compounds read low 0.793 | locus YHR205W, strain SCH9, active compounds read low 0.746 | locus YIL147C, strain SLN1, active compounds read low 0.986 | locus YJL095W, strain BCK1, active compounds read low 0.665 | locus YJL128C, strain PBS2, active compounds read low 0.927 | locus YJL157C, strain FAR1, active compounds read low 0.893 | locus YJR016C, strain ILV3, active compounds read low 0.99 | locus YJR066W, strain TOR1 (second series), active compounds read low 0.826 | locus YJR066W, strain TOR1, active compounds read low 0.709 | locus YKL067W, strain YNK1, active compounds read low 0.866 | locus YKL101W, strain HSL1, active compounds read low 0.72 | locus YKL193C, strain SDS22, active compounds read low 0.987 | locus YKL203C, strain TOR2, active compounds read low 0.883 | locus YLR133W, strain CKI1, active compounds read low 0.78 | locus YLR403W, strain SFP1, active compounds read low 0.795 | locus YML070W, strain DAK1, active compounds read low 0.842 | locus YMR001C, strain CDC5, active compounds read low 0.986 | locus YMR205C, strain PFK2 (second series), active compounds read low 0.853 | locus YMR277W, strain FCP1, active compounds read low 0.989 | locus YNL006W, strain LST8, active compounds read low 0.978 | locus YNL020C, strain ARK1, active compounds read low 0.728 | locus YNL161W, strain CBK1, active compounds read low 0.983 | locus YNL183C, strain NPR1, active compounds read low 0.742 | locus YNL207W, strain RIO2, active compounds read low 0.992 | locus YNL222W, strain SSU72, active compounds read low 0.985 | locus YNL307C, strain MCK1 (second series), active compounds read low 0.703 | locus YOL078W, strain AVO1, active compounds read low 0.977 | locus YOL136C, strain PFK27, active compounds read low 0.805 | locus YOR119C, strain RIO1, active compounds read low 0.927 | locus YOR231W, strain MKK1, active compounds read low 0.818 | locus YOR329C, strain SCD5, active compounds read low 0.993 | locus YPL031C, strain PHO85, active compounds read low 0.827 | locus YPL153C, strain RAD53, active compounds read low 0.855 | locus YPL204W, strain HRR25, active compounds read low 0.797 | locus YPL209C, strain IPL1, active compounds read low 0.984 | locus YPR025C, strain CCL1, active compounds read low 0.991 | locus YPR106W, strain ISR1, active compounds read low 0.977 | locus YPR111W, strain DBF20, active compounds read low 0.96 | strain NNK1, active compounds read low 0.987 | strain TSCII, active compounds read low 0.99
active: locus YHR030C, strain SLT2, active compounds read low 0.366 | locus YHR082C, strain KSP1, active compounds read low 0.591 | locus YKL048C, strain ELM1, active compounds read low 0.799 | locus YLR113W, strain HOG1, active compounds read low 0.8 | locus YOR061W, strain CKA2, active compounds read low 0.553 | locus YPL256C, strain CLN2, active compounds read low 0.808
